Reference: publication PMC5540273 (PLoS ONE, 2017)

How the values were obtained:
Conditions in all cases: concentration: 1 μM, replicates: in singlicate; n = 1
MAP3K15 = test system: MAP3K15
MAP3K1 = test system: MAP3K1
MAP3K2 = test system: MAP3K2
MAP3K3 = test system: MAP3K3
MAP3K4 = test system: MAP3K4
MAP4K2 = test system: MAP4K2
MAP4K3 = test system: MAP4K3
MAP4K4 = test system: MAP4K4
MAP4K5 = test system: MAP4K5
MAPKAPK2 = test system: MAPKAPK2
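Further: KINOMEscan kinase panel screen.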

SMILES | %Inh (MAP3K15) [%] | %Inh (MAP3K1) [%] | %Inh (MAP3K2) [%] | %Inh (MAP3K3) [%] | %Inh (MAP3K4) [%] | %Inh (MAP4K2) [%] | %Inh (MAP4K3) [%] | %Inh (MAP4K4) [%] | %Inh (MAP4K5) [%] | %Inh (MAPKAPK2) [%]
Cc1nn2c(=O)cc(N3CCO[C@H](C)C3)nc2n1Cc1cccc(Cl)c1Cl [GSK2373693] | 22 | 66 | 7 | 0 | 4 | 0 | 4 | 17 | 10 | 12
CSc1ccc(NC2=C(c3ccc(Cl)cc3)C(=O)NC2=O)cc1 [SB-317658] | 0 | 0 | 1 | 29 | 37 | 12 | 1 | 16 | 17 | 1
Nc1ncc(-c2ccc3nccc(-c4ccncc4)c3c2)cc1S(=O)(=O)N1CCCCC1 [GSK1693850] | 0 | 9 | 0 | 1 | 14 | 16 | 0 | 5 | 6 | 5
O=C(Nc1c(F)cccc1F)c1cc(C(=O)c2ccccc2F)c[nH]1 [GSK1326180] | 0 | 0 | 0 | 0 | 42 | 0 | 0 | 19 | 0 | 8
COc1cc(Nc2nccc(N3CCC(NC(=O)Nc4ccc5c(c4)OCO5)C3)n2)cc(OC)c1OC (stereo not shown) [GSK1379766] | 0 | 8 | 0 | 0 | 29 | 17 | 0 | 0 | 0 | 0
CCOc1nccc(-c2c(-c3ccc(F)cc3)ncn2C2CCNCC2)n1 [SB-249175] | 57 | 42 | 10 | 7 | 11 | 100 | 0 | 31 | 27 | 0
O=C1NC(=O)C(c2ccccc2Cl)=C1Nc1cccc(Cl)c1 [SB-342409] | 0 | 10 | 1 | 3 | 3 | 0 | 5 | 0 | 0 | 37
CCNc1nccc(-c2c(-c3ccc(F)cc3)ncn2C2CCN(C)CC2)n1 | 0 | 0 | 0 | 0 | 0 | 0 | 0 | 0 | 0 | 0
CCn1cnc2c(NCc3ccccc3)ncnc21 [SKF-96418] | 22 | 16 | 14 | 0 | 2 | 0 | 0 | 0 | 0 | 0
N#CC1(c2cccc(C(=O)Nc3cccc(Oc4ccc5nc(NC(=O)C6CC6)sc5n4)c3)c2)CC1 | 0 | 0 | 22 | 0 | 19 | 0 | 58 | 68 | 50 | 0
COc1cccc(CC(=O)N2CCc3cc(-c4cn(C)c5ncnc(N)c45)ccc32)c1 [GSK2608899] | 13 | 20 | 82 | 49 | 77 | 38 | 78 | 0 | 84 | 21
CC(C)c1nc(-c2ccc(F)c(NS(=O)(=O)c3c(F)cccc3F)c2)c(-c2ccnc(Nc3ccc(N4CCOCC4)nc3)n2)s1 [GSK1804250] | 26 | 17 | 13 | 0 | 23 | 8 | 22 | 4 | 58 | 14
COC(=O)Nc1nc2ccc(Oc3ccc(NC(=O)Nc4cc(C(F)(F)F)ccc4F)cc3)cc2[nH]1.Cl [GW654607] | 0 | 25 | 0 | 0 | 23 | 1 | 0 | 22 | 11 | 29
COc1cccc2c(-c3ccncc3)c(-c3ccc(F)cc3)nn12 [GW468513] | 0 | 5 | 3 | 0 | 6 | 0 | 0 | 33 | 2 | 13
c1ccc(Oc2ccc(Nc3ccnc4cc(-c5ccc(CN6CCCCC6)o5)ccc34)cc2)nc1 [GW567143] | 18 | 8 | 0 | 0 | 0 | 0 | 0 | 13 | 81 | 3
COc1cc(Nc2nccc(N3CCC(NS(=O)(=O)c4ccc(NC(C)=O)cc4)CC3)n2)cc(OC)c1OC [GSK1379825] | 0 | 11 | 18 | 0 | 31 | 0 | 40 | 68 | 53 | 0
